# Measurements from PubChem BioAssay (NCI).
# This is part of a sample that, as a whole, favours compounds with a hit. Of some 83,000 tested, about 20% had one in any assay.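 Assay: single dose, 48 h. Readout: percent growth (0 = no net growth; negative = cell death). Active: <10.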 A number with no mark means an inactive call. Active and inactive are the calls of the source.
# Columns and labels:
# Assay in all cases: NCI-60 one-dose screen, 48 h (100 = growth as untreated, 0 = no growth, -100 = all killed)
# Conditions in all cases: 10 µM unless noted
# T-47D breast = tested on: T-47D breast
# BT-549 breast = tested on: BT-549 breast
# MDA-MB-435 melanoma = tested on: MDA-MB-435 melanoma
# SW-620 colon = tested on: SW-620 colon
# MCF7 breast = tested on: MCF7 breast
# HCT-116 colon = tested on: HCT-116 colon
# HCC-2998 colon = tested on: HCC-2998 colon
# KM12 colon = tested on: KM12 colon
SMILES,growth (T-47D breast),growth (BT-549 breast),growth (MDA-MB-435 melanoma),growth (SW-620 colon),growth (MCF7 breast),growth (HCT-116 colon),growth (HCC-2998 colon),growth (KM12 colon)
Fc1ccc(C2CC(c3cccc(Nc4ccncc4)c3)=NN2c2ccccc2)cc1 (stereo not drawn),71%,87.7%,-54.8% (active),-65.4% (active),8.89% (active),61.9%,3.99% (active),8.85% (active)
COc1ccc(C(=O)c2cc3c(N)c(C(=O)Nc4cccc5ccccc45)sc3nc2C)cc1,32.6%,45.1%,-6.84% (active),21.9%,19.4%,6.55% (active),20.8%,12.3%
Cc1ccc(C(=O)Nc2ccccc2C(=O)N/N=C(\c2ccccc2)c2ccccn2)cc1,13.4%,13.5%,28%,37.3%,11.9%,17.9%,29.7%,26%
Fc1ccc(C2CC(c3cccc(Nc4ccncc4)c3)=NN2c2ccc(Cl)cc2)cc1 (stereo not drawn),80.9%,105%,-6.55% (active),-74% (active),6.6% (active),101%,16.7%,19.5%
Clc1cc(Cl)cc(N2N=C(c3cccc(Nc4ccncc4)c3)CC2c2ccc3c(c2)OCO3)c1 (stereo not drawn),63.4%,93.8%,-85.4% (active),-84.1% (active),-19.3% (active),65.3%,-40.8% (active),-51.6% (active)
Clc1ccc(N2N=C(c3cccc(Nc4ccncc4)c3)CC2c2ccccc2)cc1 (stereo not drawn),96.9%,92.9%,67.5%,86.2%,76.2%,-78.7% (active),97%,90.4%
COc1nccnn1,107%,94%,93%,101%,103%,99.2%,110%,95.7%
Fc1ccc2nc3c(cc2c1)CSc1nnc(-c2ccc[nH]c2=S)n1N3,84.1%,97.7%,103%,93.5%,98.7%,92.7%,103%,106%
COc1cc(C2CC(c3cccc(Nc4ccncc4)c3)=NN2c2ccccc2)cc(OC)c1OC (stereo not drawn),82.3%,59.4%,-72.9% (active),-25.9% (active),13.7%,32%,20.2%,7.46% (active)
CCCCCCN(C)Cc1ccc(OCCOc2ccc(CN(C)CCCCCC)cc2)cc1,-13.7% (active),26.2%,-17.4% (active),-70.2% (active),-76.3% (active),-96.1% (active),-87.5% (active),-19.3% (active)
C[C@H]1[C@H](C)CC[C@]2(CO)CC[C@]3(C)C(=CC[C@@H]4[C@@]5(C)CCCNC(C)(C)[C@@H]5CC[C@]43C)[C@H]12,1.1% (active),-66% (active),-73.9% (active),-69.6% (active),-29.4% (active),-94.7% (active),-38.7% (active),0.124% (active)
COc1cc(C2CC(c3cccc(Nc4ccncc4)c3)=NN2c2ccc(Cl)cc2)cc(OC)c1OC (stereo not drawn),71.3%,107%,-88.3% (active),-66.6% (active),-36.1% (active),105%,-36.2% (active),-74.5% (active)
CC1(C)CC[C@]2(C(=O)NCC#CCN3CCOCC3)CC[C@]3(C)C(=CC[C@@H]4[C@@]5(C)Cc6c([nH]c7ccccc67)C(C)(C)[C@@H]5CC[C@]43C)[C@@H]2C1,75.2%,101%,83.1%,103%,81.1%,73.9%,105%,91.3%
COc1ccc(C2CC(c3cccc(Nc4ccncc4)c3)=NN2c2cc(Cl)cc(Cl)c2)cc1 (stereo not drawn),73.8%,109%,-77.1% (active),-87.5% (active),-31.7% (active),83.9%,-46.5% (active),-80% (active)
CS(=O)(=O)c1ccc(-c2cc3c(oc2=O)-c2ccccc2OC3O)cc1 (stereo not drawn),90.4%,107%,111%,97.8%,84.8%,95.9%,97.5%,95.1%
COc1ccc(NC(=O)c2sc3nc(C)c(C(=O)CCc4cccc(OC)c4)cc3c2N)cc1,67.6%,79.6%,-10.4% (active),64.7%,16.5%,45.6%,56%,56.1%

SMILES,growth (T-47D breast),growth (BT-549 breast),growth (MDA-MB-435 melanoma),growth (SW-620 colon),growth (MCF7 breast),growth (HCT-116 colon),growth (HCC-2998 colon),growth (KM12 colon)
COc1ccc(-c2nc(N/N=C/c3c[nH]c4ccccc34)nc(N3CCOCC3)c2C#N)cc1,94.9%,97%,108%,72.6%,80.2%,59.8%,100%,83.9%
CCN(CC)CCCC(C)Nc1cc(-c2cccc(OC(F)(F)F)c2)nc2ccc(N3CCCC3)cc12 (stereo not drawn),-19.3% (active),78.7%,-84.4% (active),-37.5% (active),-10% (active),-53.7% (active),-58.2% (active),7.78% (active)
COc1ccc(-c2cnnc3c(-c4cccc(C(F)(F)F)c4)cnn23)cc1,48.9%,-34.9% (active),47.2%,79.3%,73.9%,2.24% (active),81.5%,82.6%
O=C(Nc1ccc2cc3ccc(NC(=O)NC4CCCCC4)cc3nc2c1)NC1CCCCC1,81.9%,75%,95.3%,84.3%,47.3%,65.1%,101%,97%
Fc1ccc(C2CC(c3cccc(Nc4ccncc4)c3)=NN2c2cc(Cl)cc(Cl)c2)cc1 (stereo not drawn),74.6%,104%,-22.5% (active),-85.2% (active),-25.6% (active),98.8%,19.1%,-35.7% (active)
O=C(O)c1ccc[n+](CC(=O)N2CCN(c3cc4c(cc3F)c(=O)c(C(=O)O)cn4C3CC3)CC2)c1,85.9%,75.1%,67.4%,-3.29% (active),50.9%,23.9%,111%,92.2%
[O-][n+]1ccccc1CCN(O)CCc1cccc[n+]1[O-],100%,101%,105%,102%,102%,94.7%,109%,104%
N#Cc1c(Nc2ccccc2)nn2cc(-c3nc4ccccc4s3)c(N)nc12,68.9%,67.2%,93.6%,72.2%,63.3%,76.4%,88%,88.2%
COc1cc(C2CC(c3cccc(Nc4ccncc4)c3)=NN2C(C)=O)cc(OC)c1OC (stereo not drawn),85.2%,103%,18.1%,87.8%,72.6%,71.2%,95.1%,69.5%
NC(=S)N/N=C(/c1ccccc1)c1ccccc1N,43.7%,104%,90.4%,79.2%,39.7%,3.36% (active),113%,98.9%
O=C(Nc1ccc2ncnc(Nc3ccc(Oc4cccc(F)c4)c(Cl)c3)c2c1)c1ccc(CN2CCOCC2)cc1,-9.3% (active),19.9%,22%,38.7%,10.5%,13.7%,69%,24.6%
C1=C2CNCC3=Cc4ccc5ccccc5c4OC23Oc2c1ccc1ccccc21,66.7%,79.9%,-69.7% (active),8.75% (active),12%,11.1%,56.9%,15.2%
CC(=O)O[C@H]1CC[C@@]2(C)[C@@H](CC[C@@H]3[C@@H]2CC[C@@]2(C)[C@H]3CC[C@]2(O)C(C)=O)C1,103%,92.5%,104%,104%,105%,99.1%,96.5%,107%
COc1ccc(-c2nc(SCCC(C)C)nc(N/N=C(/C)c3ccc(C)cc3)c2C#N)cc1,87.1%,91%,103%,95.2%,91.4%,93.2%,99%,93.5%
Cc1ccc(C2CC(c3cccc(Nc4ccncc4)c3)=NN2c2ccccc2)cc1 (stereo not drawn),-58.2% (active),81.2%,-89.5% (active),-62.7% (active),-92% (active),-78% (active),-92.2% (active),-88.3% (active)
